Assay [1] is described as follows: anti-His antibody binders, primary screen, artefact control for SMM control protein annotation, biochemical, small-molecule microarray, 635 nm fluorescence (AID 1128).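 Further: score merges feature fluorescence with signal-to-noise for each printed compound spot.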 The settings on record: anti-His Alexa647 antibody binding, higher = more signal.
Assay [2] relates to Human papillomavirus type 1a E7 protein (residues 1-88). Briefly: HPV1a E7 small-molecule binders, primary screen, biochemical, small-molecule microarray, residues 1-88, 635 nm (AID 1129). The settings on record: small-molecule microarray binding, fluorescence 635 nm; higher = more signal.
For assay [3], the target named is Focal adhesion kinase 1 (Homo sapiens) (UniProt Q05397). Briefly: small-molecule microarray binders of FAK, primary screen, biochemical, 635/667 nm fluorescence, BSA, DTT (AID 1130).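 Further: composite of spot emission at 667 nm and signal to noise over triplicate slides.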 Conditions: PTK2 binding, 635 nm fluorescence, higher = more signal.
Chain of Focal adhesion kinase 1 (Homo sapiens) (Q05397 whole entry, looked up): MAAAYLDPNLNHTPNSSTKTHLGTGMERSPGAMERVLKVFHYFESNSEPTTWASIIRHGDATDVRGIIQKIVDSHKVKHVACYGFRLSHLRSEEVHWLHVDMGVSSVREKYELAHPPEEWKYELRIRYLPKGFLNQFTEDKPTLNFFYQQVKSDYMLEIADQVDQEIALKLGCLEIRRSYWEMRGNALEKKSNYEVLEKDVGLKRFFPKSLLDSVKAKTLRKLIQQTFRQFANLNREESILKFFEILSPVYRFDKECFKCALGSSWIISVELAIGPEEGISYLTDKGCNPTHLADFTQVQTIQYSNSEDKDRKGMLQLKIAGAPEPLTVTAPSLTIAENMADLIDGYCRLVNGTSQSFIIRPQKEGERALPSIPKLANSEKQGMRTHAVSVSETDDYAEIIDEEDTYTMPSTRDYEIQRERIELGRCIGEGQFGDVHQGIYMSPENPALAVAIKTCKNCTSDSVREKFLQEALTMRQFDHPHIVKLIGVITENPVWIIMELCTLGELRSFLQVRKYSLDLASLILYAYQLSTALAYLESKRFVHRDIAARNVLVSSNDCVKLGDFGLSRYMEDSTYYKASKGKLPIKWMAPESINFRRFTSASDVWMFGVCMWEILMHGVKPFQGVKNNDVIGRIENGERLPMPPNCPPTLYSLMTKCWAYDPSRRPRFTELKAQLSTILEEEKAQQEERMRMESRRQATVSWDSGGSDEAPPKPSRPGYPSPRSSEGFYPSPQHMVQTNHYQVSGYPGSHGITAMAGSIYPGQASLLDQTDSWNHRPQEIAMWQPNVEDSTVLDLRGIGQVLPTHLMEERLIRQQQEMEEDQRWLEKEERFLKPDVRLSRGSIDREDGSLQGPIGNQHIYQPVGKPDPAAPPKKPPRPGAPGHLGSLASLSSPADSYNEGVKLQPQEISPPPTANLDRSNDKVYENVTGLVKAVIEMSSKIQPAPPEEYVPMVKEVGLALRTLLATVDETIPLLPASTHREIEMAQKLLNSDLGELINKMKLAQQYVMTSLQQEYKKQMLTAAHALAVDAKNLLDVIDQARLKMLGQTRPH
The test system of assay [4] is Fibrinogen (Alexa647-labelled). Briefly: fibrinogen binders on compound microarrays, profiling panel, artefact control for SMM control-protein annotation, biochemical, small-molecule microarray, 635/667 nm fluorescence (AID 1131).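 Further: z-score merges 667 nm fluorescence with per-spot signal-to-noise over triplicate slides.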 The settings on record: fibrinogen-A647 binding fluorescence, higher = more signal.
The target in assay [5] is Follistatin (Homo sapiens) (UniProt P19883). In words: follistatin binders on small-molecule microarrays, primary screen, biochemical, small-molecule microarray, 635/667 nm fluorescence (AID 1132). The settings on record: FST binding, 635 nm fluorescence, higher = more signal.
Chain of Follistatin (Homo sapiens) (P19883 whole entry, looked up): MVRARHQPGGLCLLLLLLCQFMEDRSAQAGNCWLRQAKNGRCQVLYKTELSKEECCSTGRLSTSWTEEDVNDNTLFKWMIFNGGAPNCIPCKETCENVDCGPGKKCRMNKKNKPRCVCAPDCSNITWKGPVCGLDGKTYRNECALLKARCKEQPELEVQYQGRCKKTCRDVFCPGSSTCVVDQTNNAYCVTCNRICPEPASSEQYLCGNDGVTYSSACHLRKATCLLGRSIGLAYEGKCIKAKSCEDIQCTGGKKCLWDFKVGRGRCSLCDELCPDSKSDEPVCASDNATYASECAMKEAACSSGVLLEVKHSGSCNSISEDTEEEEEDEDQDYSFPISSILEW
Assay [6] deals with Fibroblast growth factor 2 (Homo sapiens) (UniProt P09038). Briefly: FGF2 binders on small-molecule microarrays, primary screen, biochemical, small-molecule microarray, 635/667 nm fluorescence (AID 1133). The settings on record: small-molecule microarray binding, FGF2, fluorescence 635/667; higher = more signal.
Chain of Fibroblast growth factor 2 (Homo sapiens) (P09038 whole entry, looked up): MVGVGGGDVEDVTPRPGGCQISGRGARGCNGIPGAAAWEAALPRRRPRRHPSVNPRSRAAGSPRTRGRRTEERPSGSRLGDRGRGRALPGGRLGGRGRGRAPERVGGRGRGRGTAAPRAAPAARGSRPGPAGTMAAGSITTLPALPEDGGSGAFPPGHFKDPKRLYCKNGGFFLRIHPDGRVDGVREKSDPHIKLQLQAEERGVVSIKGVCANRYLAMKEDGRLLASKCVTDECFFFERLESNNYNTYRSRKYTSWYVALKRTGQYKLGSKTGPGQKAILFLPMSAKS
Assay [7] in a line: mitochondrial membrane potential change in A549 cells, profiling panel, cell-based, JC-1 fluorescence, basal, 24 h, 100 nL (AID 1138).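 Further: A549 lung adenocarcinoma cells under basal conditions with no added stimulus; test concentration not given here.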 Conditions: higher = more signal.
The next assay concerns Lefty1. Briefly: Lefty1 binders on small-molecule microarrays, primary screen, biochemical, small-molecule microarray, 635/667 nm fluorescence (AID 1139). Conditions: small-molecule microarray binding, fluorescence 635/667; higher = more signal.
The subject of assay [8] is wheat germ agglutinin (Triticum aestivum), Alexa647-labelled. In words: wheat germ agglutinin binders on compound microarrays, profiling panel, artefact control for SMM control-protein annotation, biochemical, small-molecule microarray, 635/667 nm fluorescence (AID 1140).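 Further: score merges 667 nm feature emission with signal to noise over triplicate slides.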 Conditions: WGA-A647 binding, 635 nm fluorescence, higher = more signal.
In assay [9] the target is Luciferin 4-monooxygenase (Photinus pyralis) (UniProt P08659). Briefly: firefly luciferase enzyme inhibitors, primary screen, biochemical, luminescence, purified enzyme, 2006 set (AID 1141).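 Further: cell-free assay with purified firefly luciferase at 100 ng per well in PBS; test concentration not given here.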 Conditions: SteadyGlo luminescence, 30 min, higher = more signal, called active from +8 up or from −8 down.
Chain of Luciferin 4-monooxygenase (Photinus pyralis) (P08659 whole entry, looked up): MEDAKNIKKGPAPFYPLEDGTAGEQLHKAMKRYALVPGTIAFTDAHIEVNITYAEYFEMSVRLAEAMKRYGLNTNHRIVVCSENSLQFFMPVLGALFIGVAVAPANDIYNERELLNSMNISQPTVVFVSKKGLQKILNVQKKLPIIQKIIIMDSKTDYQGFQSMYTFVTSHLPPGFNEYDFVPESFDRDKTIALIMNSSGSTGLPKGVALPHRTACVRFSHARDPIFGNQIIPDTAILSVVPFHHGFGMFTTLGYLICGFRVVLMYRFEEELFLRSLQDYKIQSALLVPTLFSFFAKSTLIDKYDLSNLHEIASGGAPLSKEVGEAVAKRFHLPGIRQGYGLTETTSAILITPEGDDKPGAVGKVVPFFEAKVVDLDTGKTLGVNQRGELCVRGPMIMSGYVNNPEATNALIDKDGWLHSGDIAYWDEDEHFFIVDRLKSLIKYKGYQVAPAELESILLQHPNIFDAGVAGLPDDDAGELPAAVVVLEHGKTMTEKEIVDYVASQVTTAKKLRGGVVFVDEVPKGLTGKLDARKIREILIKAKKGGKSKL
In assay [10] the test system is Wnt5a (protein binding on small-molecule microarray). In words: Wnt5a binders on small-molecule microarray, primary screen, biophysical, 635/667 nm fluorescence (AID 1142).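 Further: fluorescence read at 667 nm with signal to noise per printed feature.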 Conditions: 635 nm fluorescence, higher = more signal.
Assay [11] in a line: cell viability in Huh7 cells, primary screen, cytotoxicity control for HCV replication inhibitor project, CellTiter-Glo luminescence, basal, 48 h (AID 1143).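 Further: Huh7 hepatoma cells carrying a hepatitis C replication reporter with no stimulus; test concentration not given here.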 The settings on record: Huh7 HCV replicon, higher = more signal, called active from +8 up or from −8 down.
The nature of assay [12]: P. aeruginosa biofilm formation inhibitors, primary screen, PAO1 strain, BacTiter-Glo luminescence, LB-PBS (AID 1144). Conditions: 12 h, higher = more signal.
Assay [13] in a line: CREB reporter modulators without forskolin, primary screen, cell-based, PC12, CRE-LacZ reporter, unstimulated (AID 1145). The settings on record: no forskolin, luminescence, 4.5 h, higher = more signal, called active from +8 up or from −8 down.
A short description of assay [14]: CREB reporter modulators under forskolin, primary screen, cell-based, PC12, CRE-LacZ reporter, forskolin-stimulated (AID 1146).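 Further: PC12 cells with 6xCRE LacZ reporter stimulated by forskolin 10 µM; beta-galactosidase reporter signal reflecting CREB driven transcription.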 Conditions: luminescence, 4.5 h, higher = more signal, called active from +8 up or from −8 down.
Assay [15] deals with Streptavidin (Streptomyces avidinii) (UniProt P22629). In words: streptavidin binders on small-molecule microarray, primary screen, artefact control for SMM compound annotation, biophysical, 635/667 nm fluorescence (AID 1147).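 Further: signal reflects streptavidin binding to arrayed compounds as a control protein.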 Conditions: streptavidin binding, higher = more signal.
Chain of Streptavidin (Streptomyces avidinii) (P22629 whole entry, looked up): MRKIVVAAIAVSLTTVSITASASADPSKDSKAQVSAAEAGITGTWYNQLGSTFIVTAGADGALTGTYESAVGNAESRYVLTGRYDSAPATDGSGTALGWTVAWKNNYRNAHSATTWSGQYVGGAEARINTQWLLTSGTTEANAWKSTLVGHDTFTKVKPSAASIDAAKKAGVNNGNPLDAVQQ
Assay [16] in a line: small-molecule binders of probe aInhba, primary screen, biochemical, small-molecule microarray, 635/667 nm fluorescence (AID 1148).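 Further: score merges 667nm spot fluorescence with signal-to-noise for antibody binding to printed compounds.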 Conditions: higher = more signal.
Assay [17] concerns the target Torsin-1A (Homo sapiens) (UniProt O14656). Briefly: torsin A binders from cell lysate, primary screen, small-molecule microarray, wild-type, 635/667 nm (AID 1149). Conditions: COS7 hTOR1A-WT lysate, 635 nm fluorescence, higher = more signal.
Assay [18] has the same target. Briefly: small-molecule binders of mutant TOR1A in lysate, primary screen, cell lysate, small-molecule microarray, COS7 lysate, 635/667 nm fluorescence (AID 1150).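 Further: score pools 667 nm emission and signal to noise measuring lysate protein binding.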 Conditions: COS7 hTOR1A mutant lysate, 635 nm fluorescence, higher = more signal.
The test system of assay [19] is Sonic hedgehog protein (Shh). In words: small-molecule binders of Shh protein, primary screen, biochemical, small-molecule microarray, 635/667 nm fluorescence (AID 1151).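 Further: Shh protein binding to compounds spotted on small-molecule microarray slides; score combines spot fluorescence intensity with signal-to-noise across triplicate slides.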 The settings on record: small-molecule microarray binding, 635 nm fluorescence; higher = more signal.

Where “and” joins values, the source holds several entries; their conditions need not be identical. Identical values can stand only once. Calls of active or inactive are those of the source. Unless noted, how the calls were made is not given here.

Chain of Torsin-1A (Homo sapiens) (O14656 whole entry, looked up): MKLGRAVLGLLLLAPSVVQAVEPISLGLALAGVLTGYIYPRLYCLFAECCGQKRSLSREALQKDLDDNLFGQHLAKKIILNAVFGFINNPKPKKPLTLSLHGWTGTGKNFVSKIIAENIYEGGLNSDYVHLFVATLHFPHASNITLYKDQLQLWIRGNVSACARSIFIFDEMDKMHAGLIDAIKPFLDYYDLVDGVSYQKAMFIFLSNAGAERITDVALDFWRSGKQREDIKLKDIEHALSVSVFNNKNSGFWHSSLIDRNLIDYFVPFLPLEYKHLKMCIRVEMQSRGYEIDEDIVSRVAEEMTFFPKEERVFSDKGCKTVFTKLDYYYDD

With `C[C@@]1([C@@H](NC(=O)Cc2ccccc2)c2ccc(-c3ccccc3)cc2)C[C@H]1C1CCCCC1`, the composite z-score in assay [1] is 1.13 and 1.49 and 1.27; in [2], 1.18 and 1.08 and 0.987; in assay [3] it was 0.284 and 0.0485 and 0.83; in assay [4] it was 0.666 and 0.314 and 0.934; in [5], 0.153 and -0.222 and -0.138; in assay [6], -0.131 and -0.0451 and -0.355. Moreover, the composite z-score is -1.08 and -1.06 and -0.0526 in the assay on Lefty1; 1.04 and 0.829 and 1.15 in assay [8]; 1.42 and 1.03 and 0.799 in assay [10]; 2.11 and 0.863 and -0.261 in assay [15]; 0.846 and 1.64 and -0.328 in assay [16]; 0.0326 and 1.34 and 0.296 with Torsin-1A (Homo sapiens) [17]. Besides, the composite z-score with Torsin-1A (Homo sapiens) [18] was 0.621 and 0.522 and 0.821; in assay [19], -1.33 and -0.836 and -0.607. Besides, the z-score in assay [7] was -0.788 and 0.267 and 0.196; in assay [9], 0.393 (inactive) and 0.406 (inactive) and 1.92 (inactive); in [11], -4.75 (inactive) and -1.29 (inactive) and -1.07 (inactive); in assay [12], -0.411 (inactive) and -0.255 (inactive) and 0.378 (inactive); in [13], -0.957 (inactive) and -0.185 (inactive) and -0.375 (inactive); in assay [14], -1.27 (inactive) and 0.614 (inactive) and 0.79 (inactive).

Turning to `C[N+](C)(C)CCCCCCNC(=O)[C@H]1C[C@H]2C(=O)N[C@@H](CCCC[N+](C)(C)C)C(=O)N2[C@H]1c1cccc(OCCO)c1`, the composite z-score in assay [1] is 1.91 and 1.46; in assay [2], 0.516 and -0.266; in [3], -0.063 and 0.0884; in [4], 0.638 and -0.338; in [5], 1.39 and 1.43; in assay [6], 1.82 and 1.66. Besides, the composite z-score in the assay on Lefty1 is 1.59 and 0.768; in assay [8], 0.348 and 0.29; in assay [10], 0.138 and 0.215; in assay [15], -0.621 and 0.0935; in assay [16], 0.298 and 0.135; with Torsin-1A (Homo sapiens) [17], 0.765 and 1.27. Also, the composite z-score is 1.11 and 0.354 in the assay with Torsin-1A (Homo sapiens) [18]; 1.98 and 1.79 in [19]. Moreover, the z-score in assay [7] is 0.357 and -0.307; in assay [9] it was -0.0709 (inactive) and 0.15 (inactive); in [11], -0.153 (inactive) and 0.0096 (inactive); in [12] it was -0.454 (inactive) and 0.221 (inactive); in assay [13] it was -0.532 (inactive) and -1.09 (inactive); in assay [14], 0.323 (inactive) and -0.622 (inactive).

On to `C=CCN(CCCCC)C(=O)C1N(CCCCCCO)C(=O)C2C(C(=O)O)C3C=CC21O3` (stereo not given), for which the composite z-score is -2.31 and 0.41 in [1]; -0.813 and -0.519 in assay [2]; -0.687 and -0.922 in assay [3]; -1.63 and -1.36 in [4]; -2.64 and -1.13 in assay [5]; -2.25 and -2.14 in [6]. Moreover, the composite z-score with Lefty1 is -1.55 and -1.07; in assay [8], -1.8 and -0.883; in assay [10] it was -0.332 and -1.43; in assay [15] it was -1.69 and -1.59; in assay [16], -0.173 and -0.233; with Torsin-1A (Homo sapiens) [17], -2.55 and -3.31. The composite z-score with Torsin-1A (Homo sapiens) [18] is -1.53 and 0.765; in assay [19], -0.661 and -1.21. The z-score in assay [7] was -0.194 and 0.588; in assay [9], 0.0975 (inactive) and -0.324 (inactive); in assay [11], 0.289 (inactive) and 0.729 (inactive); in assay [12], 1.69 (inactive) and 2.31 (inactive); in assay [13], 0.333 (inactive) and -0.497 (inactive); in assay [14] it was -0.587 (inactive) and -0.0866 (inactive).

As to `C=C[C@H](OC)[C@@H](O)c1ccc(O)c(F)c1`, the composite z-score is -0.876 and -0.764 in assay [1]; -1.22 and -1.21 in assay [2]; -0.918 and -0.807 in [3]; -2.91 and -1.06 in [4]; -1.25 and -1.48 in [5]; -0.826 and -1.47 in [6]. Also, the composite z-score in the assay on Lefty1 is -2.23 and -1.28; in assay [8], -1.47 and 0.129; in assay [10], -0.542 and -1.18; in [15], -1.42 and -1.09; in [16], -0.409 and -0.32; with Torsin-1A (Homo sapiens) [17], -1.55 and -3.36. In addition, the composite z-score with Torsin-1A (Homo sapiens) [18] is -1.77 and -2.26; in assay [19] it was -1.28 and -0.249. The z-score is -0.547 and -0.0182 in [7]; -0.173 (inactive) and -0.446 (inactive) in [9]; -0.217 (inactive) and -0.324 (inactive) in assay [11]; -0.263 (inactive) and -1.21 (inactive) in [12]; 1.53 (inactive) and 0.353 (inactive) in assay [13]; 1.41 (inactive) and 0.473 (inactive) in [14].
